What was measured:
Test in all cases: log2 ratio of Biotin-Ahx-Ub-VS probe labelling (fragment/DMSO); higher = less target engagement (more negative = stronger competition), active = hit call of the paper (q ≤ 0.05, log2 ratio ≤ -1)
Conditions in all cases: compound concentration: 200 uM; treatment time: 3 h
USP34 = USP34 (UniProt Q70CQ2)
How it was run: (§1)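 Average log2 ratios of fragment over vehicle were obtained by unpaired t-test from global-median-normalised Spectronaut label-free quantities. Proteins with ≥2 unique peptides were included. HEK293T lysate (495 µg per sample) was treated in triplicate with fragment at 200 µM or vehicle for 3 h, then with Biotin-Ahx-Ub-VS at 0.5 µM final for 1 h, and labelled DUBs were NeutrAvidin-enriched and run by diaPASEF LC-MS/MS.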

USP36 = molecular target: T1, USP36 (UniProt Q9P275)
T1 sequence (whole entry): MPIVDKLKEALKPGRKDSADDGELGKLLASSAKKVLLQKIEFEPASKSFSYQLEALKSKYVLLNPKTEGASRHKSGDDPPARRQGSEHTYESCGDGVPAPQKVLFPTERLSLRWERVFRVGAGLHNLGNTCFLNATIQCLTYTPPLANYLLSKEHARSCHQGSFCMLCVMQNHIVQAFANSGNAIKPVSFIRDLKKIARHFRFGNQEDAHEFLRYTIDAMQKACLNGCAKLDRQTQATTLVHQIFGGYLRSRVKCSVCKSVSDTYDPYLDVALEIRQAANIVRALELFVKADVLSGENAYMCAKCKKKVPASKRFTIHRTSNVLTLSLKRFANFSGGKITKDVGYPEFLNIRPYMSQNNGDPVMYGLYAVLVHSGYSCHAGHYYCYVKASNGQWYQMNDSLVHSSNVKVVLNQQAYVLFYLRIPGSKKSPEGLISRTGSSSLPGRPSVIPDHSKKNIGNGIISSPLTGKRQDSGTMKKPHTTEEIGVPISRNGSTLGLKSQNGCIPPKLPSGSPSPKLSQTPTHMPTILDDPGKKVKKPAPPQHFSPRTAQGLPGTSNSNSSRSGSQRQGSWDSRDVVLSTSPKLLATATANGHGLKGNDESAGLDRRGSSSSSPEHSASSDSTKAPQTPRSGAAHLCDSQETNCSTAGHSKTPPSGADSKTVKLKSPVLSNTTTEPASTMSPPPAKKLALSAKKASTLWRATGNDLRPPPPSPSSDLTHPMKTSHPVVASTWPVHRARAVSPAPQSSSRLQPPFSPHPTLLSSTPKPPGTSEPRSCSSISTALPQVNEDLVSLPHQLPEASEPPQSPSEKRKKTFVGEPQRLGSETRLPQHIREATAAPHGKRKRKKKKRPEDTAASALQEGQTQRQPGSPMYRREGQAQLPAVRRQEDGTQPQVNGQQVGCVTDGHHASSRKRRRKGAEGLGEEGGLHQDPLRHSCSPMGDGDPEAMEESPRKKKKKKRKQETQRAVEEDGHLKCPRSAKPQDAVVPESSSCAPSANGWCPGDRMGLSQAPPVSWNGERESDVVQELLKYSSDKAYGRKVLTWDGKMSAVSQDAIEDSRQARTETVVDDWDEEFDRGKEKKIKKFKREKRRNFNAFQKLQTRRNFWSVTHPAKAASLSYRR
How it was run: as §1

USP38 = molecular target: T2, USP38 (UniProt Q8NB14)
T2 sequence (whole entry): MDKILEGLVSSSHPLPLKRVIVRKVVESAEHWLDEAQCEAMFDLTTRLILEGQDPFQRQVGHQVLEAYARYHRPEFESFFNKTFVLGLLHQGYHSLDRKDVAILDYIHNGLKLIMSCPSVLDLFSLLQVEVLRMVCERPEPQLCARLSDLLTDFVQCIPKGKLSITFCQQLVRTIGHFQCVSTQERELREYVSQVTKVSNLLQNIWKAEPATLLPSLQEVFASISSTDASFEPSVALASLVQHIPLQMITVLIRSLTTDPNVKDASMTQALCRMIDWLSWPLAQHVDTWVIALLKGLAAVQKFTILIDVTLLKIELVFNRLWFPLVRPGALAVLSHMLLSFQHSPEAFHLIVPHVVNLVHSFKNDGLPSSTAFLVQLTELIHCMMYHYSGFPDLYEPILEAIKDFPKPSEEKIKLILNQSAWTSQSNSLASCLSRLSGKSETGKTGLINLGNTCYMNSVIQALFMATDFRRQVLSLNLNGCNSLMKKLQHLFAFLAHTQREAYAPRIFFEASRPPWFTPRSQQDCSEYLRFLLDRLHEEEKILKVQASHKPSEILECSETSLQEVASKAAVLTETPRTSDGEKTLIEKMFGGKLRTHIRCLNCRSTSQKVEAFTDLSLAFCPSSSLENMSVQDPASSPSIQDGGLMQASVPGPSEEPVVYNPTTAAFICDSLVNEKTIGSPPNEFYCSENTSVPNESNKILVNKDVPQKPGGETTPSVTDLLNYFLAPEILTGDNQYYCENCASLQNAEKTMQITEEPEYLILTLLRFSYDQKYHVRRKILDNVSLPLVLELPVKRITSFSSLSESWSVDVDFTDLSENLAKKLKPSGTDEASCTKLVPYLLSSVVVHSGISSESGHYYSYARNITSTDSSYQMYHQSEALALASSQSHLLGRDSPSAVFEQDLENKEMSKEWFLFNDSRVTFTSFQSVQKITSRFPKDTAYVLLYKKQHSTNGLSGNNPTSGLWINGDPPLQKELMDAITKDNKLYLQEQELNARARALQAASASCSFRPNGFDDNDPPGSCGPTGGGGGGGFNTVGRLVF
How it was run: as §1

USP39 = molecular target: T3, USP39 (UniProt Q53GS9)
T3 sequence (whole entry): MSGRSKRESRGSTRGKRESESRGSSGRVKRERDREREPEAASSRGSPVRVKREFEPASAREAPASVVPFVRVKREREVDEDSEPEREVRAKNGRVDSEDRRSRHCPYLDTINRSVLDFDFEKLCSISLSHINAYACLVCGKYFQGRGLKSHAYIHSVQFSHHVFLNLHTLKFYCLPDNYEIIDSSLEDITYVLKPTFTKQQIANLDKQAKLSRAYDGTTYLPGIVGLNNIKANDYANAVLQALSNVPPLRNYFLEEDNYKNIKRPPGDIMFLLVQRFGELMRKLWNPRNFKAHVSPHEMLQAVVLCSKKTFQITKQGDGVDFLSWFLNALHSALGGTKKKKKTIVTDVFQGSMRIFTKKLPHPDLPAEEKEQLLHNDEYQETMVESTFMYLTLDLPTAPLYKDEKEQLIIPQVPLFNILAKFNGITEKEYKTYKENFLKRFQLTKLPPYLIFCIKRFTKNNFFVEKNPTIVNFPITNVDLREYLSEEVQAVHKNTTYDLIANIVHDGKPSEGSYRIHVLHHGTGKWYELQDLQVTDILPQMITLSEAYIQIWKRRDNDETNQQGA
How it was run: as §1

USP4 = molecular target: T4, USP4 (UniProt Q13107)
T4 sequence (whole entry): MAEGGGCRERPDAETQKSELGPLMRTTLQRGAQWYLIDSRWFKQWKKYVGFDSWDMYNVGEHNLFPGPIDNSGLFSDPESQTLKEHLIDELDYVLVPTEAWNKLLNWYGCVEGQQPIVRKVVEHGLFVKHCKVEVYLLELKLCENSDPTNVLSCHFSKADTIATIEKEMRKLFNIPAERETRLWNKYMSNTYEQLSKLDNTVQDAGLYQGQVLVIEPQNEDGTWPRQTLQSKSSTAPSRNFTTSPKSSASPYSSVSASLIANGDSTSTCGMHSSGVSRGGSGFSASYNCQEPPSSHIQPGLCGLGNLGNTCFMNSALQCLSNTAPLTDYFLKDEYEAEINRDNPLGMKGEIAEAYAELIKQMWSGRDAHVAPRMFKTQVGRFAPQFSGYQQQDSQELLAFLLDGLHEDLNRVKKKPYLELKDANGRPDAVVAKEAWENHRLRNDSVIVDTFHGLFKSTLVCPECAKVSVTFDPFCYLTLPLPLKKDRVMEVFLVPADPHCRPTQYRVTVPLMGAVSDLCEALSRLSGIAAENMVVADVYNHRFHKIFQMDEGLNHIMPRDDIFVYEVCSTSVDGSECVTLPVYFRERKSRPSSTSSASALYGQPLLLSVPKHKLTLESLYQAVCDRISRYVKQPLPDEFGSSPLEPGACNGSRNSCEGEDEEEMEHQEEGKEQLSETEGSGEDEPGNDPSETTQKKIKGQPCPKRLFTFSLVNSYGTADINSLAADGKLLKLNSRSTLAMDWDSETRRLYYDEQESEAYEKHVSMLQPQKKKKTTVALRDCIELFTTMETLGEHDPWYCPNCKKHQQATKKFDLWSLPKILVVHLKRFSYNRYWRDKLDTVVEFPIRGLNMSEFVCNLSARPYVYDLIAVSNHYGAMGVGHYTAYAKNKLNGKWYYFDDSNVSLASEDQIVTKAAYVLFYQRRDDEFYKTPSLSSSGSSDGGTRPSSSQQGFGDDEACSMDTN
How it was run: as §1

Measured: log2 ratio of Biotin-Ahx-Ub-VS probe labelling

Chain of USP34 (Q70CQ2 whole entry, the tested form may be a part): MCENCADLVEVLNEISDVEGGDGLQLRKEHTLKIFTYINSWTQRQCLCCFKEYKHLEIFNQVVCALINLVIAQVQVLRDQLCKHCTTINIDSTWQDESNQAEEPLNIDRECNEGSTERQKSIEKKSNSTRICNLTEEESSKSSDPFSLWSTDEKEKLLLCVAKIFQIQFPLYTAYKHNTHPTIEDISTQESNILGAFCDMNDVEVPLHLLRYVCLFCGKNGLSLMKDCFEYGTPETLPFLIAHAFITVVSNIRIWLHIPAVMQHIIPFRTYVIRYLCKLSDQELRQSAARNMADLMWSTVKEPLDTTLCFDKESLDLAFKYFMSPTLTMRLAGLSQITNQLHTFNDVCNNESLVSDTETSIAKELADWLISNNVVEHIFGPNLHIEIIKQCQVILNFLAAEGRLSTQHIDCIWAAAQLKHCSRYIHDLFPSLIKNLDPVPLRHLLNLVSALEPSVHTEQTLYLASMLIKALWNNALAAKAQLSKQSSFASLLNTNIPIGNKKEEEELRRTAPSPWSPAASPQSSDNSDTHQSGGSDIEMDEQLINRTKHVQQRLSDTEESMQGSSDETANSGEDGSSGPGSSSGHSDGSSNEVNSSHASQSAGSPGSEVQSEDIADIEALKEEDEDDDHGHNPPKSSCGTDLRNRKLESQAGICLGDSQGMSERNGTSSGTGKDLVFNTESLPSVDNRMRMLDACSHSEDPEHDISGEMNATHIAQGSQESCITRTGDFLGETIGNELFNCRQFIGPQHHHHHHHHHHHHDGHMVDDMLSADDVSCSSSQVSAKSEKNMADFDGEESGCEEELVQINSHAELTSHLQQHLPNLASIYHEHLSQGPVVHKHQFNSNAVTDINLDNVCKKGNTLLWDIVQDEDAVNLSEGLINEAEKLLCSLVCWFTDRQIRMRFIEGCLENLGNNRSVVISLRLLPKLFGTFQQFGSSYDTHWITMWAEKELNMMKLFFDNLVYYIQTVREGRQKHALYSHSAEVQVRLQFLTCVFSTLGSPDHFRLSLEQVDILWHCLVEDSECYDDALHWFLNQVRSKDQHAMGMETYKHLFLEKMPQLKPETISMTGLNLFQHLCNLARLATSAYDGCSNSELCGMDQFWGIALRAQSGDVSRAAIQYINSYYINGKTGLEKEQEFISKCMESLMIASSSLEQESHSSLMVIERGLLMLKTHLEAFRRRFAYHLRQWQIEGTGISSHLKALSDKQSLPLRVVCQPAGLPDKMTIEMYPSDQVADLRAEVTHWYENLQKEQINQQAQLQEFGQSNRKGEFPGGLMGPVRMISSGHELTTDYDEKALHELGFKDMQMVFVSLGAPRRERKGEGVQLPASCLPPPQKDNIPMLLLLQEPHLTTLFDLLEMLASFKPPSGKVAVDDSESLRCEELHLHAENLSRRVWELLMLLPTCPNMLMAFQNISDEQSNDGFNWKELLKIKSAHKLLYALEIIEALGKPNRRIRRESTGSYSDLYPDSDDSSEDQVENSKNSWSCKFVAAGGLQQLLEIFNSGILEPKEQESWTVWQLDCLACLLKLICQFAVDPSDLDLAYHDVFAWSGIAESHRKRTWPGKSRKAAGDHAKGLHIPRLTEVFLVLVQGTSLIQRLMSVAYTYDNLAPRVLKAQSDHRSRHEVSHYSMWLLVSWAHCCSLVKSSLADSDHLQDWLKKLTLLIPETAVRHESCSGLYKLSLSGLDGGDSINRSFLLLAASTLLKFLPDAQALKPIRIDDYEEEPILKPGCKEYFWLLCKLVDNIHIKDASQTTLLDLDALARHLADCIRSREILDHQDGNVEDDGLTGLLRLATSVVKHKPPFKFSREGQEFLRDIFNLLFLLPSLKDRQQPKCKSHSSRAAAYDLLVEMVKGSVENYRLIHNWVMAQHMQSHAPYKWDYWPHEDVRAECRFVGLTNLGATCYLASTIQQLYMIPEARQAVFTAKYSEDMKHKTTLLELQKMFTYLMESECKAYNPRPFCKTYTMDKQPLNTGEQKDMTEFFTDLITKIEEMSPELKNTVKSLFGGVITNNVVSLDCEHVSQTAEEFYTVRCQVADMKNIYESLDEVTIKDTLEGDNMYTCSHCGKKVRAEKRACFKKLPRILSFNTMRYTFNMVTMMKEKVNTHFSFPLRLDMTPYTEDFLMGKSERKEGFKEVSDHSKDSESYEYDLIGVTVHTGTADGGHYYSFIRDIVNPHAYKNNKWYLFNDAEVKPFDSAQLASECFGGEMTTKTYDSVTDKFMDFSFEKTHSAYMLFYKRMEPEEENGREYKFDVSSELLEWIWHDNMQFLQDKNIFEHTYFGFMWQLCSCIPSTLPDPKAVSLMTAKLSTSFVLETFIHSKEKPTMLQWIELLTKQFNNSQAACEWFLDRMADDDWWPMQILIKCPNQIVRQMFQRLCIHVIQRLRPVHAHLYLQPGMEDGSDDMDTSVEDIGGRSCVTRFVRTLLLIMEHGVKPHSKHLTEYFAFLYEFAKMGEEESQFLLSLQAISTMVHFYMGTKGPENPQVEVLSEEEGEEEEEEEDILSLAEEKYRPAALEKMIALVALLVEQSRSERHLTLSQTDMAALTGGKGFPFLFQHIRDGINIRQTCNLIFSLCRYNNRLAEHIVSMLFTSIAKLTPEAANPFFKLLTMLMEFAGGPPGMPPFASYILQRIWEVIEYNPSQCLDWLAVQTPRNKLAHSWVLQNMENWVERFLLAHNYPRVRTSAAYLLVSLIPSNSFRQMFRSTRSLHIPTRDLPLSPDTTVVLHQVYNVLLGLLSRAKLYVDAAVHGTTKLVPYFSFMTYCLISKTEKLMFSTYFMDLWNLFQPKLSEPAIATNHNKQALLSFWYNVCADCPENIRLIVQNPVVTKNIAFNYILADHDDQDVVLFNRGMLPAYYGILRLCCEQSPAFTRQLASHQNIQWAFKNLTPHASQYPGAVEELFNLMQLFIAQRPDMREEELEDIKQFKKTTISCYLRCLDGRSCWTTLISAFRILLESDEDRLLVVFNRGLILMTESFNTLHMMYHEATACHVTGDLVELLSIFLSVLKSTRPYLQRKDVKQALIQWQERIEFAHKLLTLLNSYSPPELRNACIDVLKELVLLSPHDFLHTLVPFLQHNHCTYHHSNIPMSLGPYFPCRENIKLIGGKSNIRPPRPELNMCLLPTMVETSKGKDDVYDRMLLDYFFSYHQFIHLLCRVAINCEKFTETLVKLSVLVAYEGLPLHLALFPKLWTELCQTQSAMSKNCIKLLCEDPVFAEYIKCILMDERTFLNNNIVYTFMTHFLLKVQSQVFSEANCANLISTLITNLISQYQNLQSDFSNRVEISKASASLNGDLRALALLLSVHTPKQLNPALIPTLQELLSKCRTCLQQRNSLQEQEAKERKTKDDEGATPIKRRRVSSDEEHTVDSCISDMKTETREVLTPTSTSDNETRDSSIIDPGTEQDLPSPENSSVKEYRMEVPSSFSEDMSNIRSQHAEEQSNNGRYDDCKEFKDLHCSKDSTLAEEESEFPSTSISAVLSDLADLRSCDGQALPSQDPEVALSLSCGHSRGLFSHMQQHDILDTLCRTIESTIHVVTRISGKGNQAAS

O=C(CCl)Nc1ccc(F)cc1F
inactive: USP34 -0.242 | USP36 -0.306 | USP38 0.102 | USP39 0.37 | USP4 -0.0254

Source: the supplement of paper PMC11732987, “Enantioselective OTUD7B fragment discovery through chemoproteomics screening and high-throughput optimisation” (Communications Chemistry, 2025)
